This note sets out measurements from PubChem BioAssay (EPA / NIEHS).

In general, AC50 refers to the concentration at which the activity in the assay is half-maximal.

Records with an inconclusive call do not appear. The source made the active and inactive calls. Rule for the calls: active = hit-call score of the fitted dose curve at least 0.9, where 1 is the maximum; inconclusive = response in the unintended direction; inactive = score below 0.9.

Chain of human RAR-related Orphan Receptor beta (RORb), RORB (gene 6096) (Q92753 whole entry, looked up, the tested form may be a part): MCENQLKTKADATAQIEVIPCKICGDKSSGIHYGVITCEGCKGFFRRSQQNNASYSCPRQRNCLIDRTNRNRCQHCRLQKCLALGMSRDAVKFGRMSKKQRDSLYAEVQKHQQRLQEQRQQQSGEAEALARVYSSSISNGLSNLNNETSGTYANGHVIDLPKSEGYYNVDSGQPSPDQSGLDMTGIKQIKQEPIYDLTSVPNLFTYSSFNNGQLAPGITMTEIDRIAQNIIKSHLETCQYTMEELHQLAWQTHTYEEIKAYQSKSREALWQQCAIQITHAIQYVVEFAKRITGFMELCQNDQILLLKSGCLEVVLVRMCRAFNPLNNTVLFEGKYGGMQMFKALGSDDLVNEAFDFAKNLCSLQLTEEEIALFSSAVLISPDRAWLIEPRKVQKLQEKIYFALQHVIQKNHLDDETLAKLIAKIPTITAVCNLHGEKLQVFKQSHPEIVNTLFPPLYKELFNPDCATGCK
Chain of human RAR-related Orphan Receptor gamma (RORg), RORC (gene 6097) (P51449 whole entry, looked up, the tested form may be a part): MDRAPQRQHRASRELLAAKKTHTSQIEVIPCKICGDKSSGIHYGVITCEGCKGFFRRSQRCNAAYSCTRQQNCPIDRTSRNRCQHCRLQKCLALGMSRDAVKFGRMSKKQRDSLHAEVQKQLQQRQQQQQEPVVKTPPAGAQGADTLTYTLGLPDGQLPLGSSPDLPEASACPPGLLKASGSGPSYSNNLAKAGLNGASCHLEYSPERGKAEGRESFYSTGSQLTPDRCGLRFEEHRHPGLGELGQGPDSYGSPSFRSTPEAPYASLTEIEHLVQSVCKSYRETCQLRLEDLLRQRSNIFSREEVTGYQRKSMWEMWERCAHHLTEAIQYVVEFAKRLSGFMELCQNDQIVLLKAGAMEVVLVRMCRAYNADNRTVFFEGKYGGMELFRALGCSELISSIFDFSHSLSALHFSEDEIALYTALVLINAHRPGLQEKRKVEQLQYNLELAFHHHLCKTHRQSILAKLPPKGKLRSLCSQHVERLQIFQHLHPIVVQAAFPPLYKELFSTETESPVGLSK
Chain of human Retinoid X Receptor beta (RXRb), RXRB (gene 6257) (P28702 whole entry, looked up, the tested form may be a part): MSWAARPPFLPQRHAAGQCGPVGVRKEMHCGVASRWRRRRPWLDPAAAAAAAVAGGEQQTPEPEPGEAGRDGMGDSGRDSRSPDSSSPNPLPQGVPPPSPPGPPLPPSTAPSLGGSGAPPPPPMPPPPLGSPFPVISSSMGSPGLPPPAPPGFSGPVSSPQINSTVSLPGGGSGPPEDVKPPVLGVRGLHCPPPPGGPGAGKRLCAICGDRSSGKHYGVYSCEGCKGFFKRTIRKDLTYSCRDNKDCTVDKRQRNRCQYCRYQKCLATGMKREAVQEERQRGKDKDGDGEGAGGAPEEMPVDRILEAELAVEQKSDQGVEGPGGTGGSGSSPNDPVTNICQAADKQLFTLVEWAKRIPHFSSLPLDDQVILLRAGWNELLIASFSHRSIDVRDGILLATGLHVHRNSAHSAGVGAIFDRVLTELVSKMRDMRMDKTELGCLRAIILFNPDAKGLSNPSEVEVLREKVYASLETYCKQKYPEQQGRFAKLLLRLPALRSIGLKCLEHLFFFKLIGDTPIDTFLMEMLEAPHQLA
Chain of human Retinoic Acid Receptor gamma (RARg), RARG (gene 5916) (P13631 whole entry, looked up, the tested form may be a part): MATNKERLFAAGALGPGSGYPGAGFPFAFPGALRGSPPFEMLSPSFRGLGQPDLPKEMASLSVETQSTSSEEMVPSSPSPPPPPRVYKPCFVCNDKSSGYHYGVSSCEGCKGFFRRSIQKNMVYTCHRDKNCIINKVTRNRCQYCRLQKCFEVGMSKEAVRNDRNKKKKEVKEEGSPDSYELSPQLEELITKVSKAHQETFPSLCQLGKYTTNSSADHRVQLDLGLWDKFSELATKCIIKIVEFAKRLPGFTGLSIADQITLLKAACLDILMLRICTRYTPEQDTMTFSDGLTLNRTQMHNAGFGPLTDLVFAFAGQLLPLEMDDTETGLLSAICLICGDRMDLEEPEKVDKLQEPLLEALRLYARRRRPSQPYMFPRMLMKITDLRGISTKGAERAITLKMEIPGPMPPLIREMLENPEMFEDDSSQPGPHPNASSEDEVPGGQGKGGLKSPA

For one assay, the target named is Nuclear receptor subfamily 1 group I member 2 (Homo sapiens) (UniProt O75469). Description: ATG_PXR_TRANS: Attagene TRANS-FACTORIAL HepG2 Assay for human Pregnane X Receptor (PXR) (AID 2283008). The gist of the method: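 Trans-factorial format: exogenous NR-Gal4 fusion activity, not endogenous factor, in transfected human HepG2 liver cells. After 24 h dosing, RNA isolated, reverse-transcribed, amplified and resolved by capillary electrophoresis; induction scored versus DMSO.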
Chain of Nuclear receptor subfamily 1 group I member 2 (Homo sapiens) (O75469 whole entry, looked up, the tested form may be a part): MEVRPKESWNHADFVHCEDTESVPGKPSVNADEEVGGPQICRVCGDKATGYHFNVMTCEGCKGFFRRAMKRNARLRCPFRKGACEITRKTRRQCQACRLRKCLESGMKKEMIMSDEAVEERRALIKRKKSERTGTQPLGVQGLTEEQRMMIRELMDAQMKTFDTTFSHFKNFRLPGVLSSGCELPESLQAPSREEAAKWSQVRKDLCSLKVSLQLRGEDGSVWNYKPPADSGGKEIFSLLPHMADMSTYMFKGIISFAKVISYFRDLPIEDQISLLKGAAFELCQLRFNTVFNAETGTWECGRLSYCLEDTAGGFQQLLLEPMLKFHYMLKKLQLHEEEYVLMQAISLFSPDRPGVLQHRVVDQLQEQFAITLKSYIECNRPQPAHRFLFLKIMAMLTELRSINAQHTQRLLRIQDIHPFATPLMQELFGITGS
Turning to `CCOCCOCC`, the molecule was called inactive.
With `COCC1CCC(CO)CC1` (configuration not stated), the result was inactive.
The same measure, in the same setting: to `COc1cc([N+](=O)[O-])ccc1N` belongs “inactive”.
As to `CC(O)COc1ccccc1` (configuration not stated), the result was inactive.
With `CCN(CCC#N)c1ccccc1`, the AC50 was 38.1 µM (active).
As to `Oc1cccc2c(O)cccc12`, the molecule was classed as inactive.
Take `CCCCCCCCC(C)=O`: the outcome was inactive.
Still for that read-out and setting: the value for `O=C(C=C(O)C(F)(F)F)C(F)(F)F` was “inactive”; that for `FC(F)(F)C(F)(F)C(F)(F)Br` was “inactive”.
Regarding `C=CC(F)(F)C(F)(F)C(F)(F)C(F)(F)F`, the result was inactive.
Still for that read-out and setting: the value for `O=C1OC(=O)c2cc(-c3ccc4c(c3)C(=O)OC4=O)ccc21` was “inactive”; that for `Cc1ccc(S(=O)(=O)O)cc1` was “inactive”.
Take `CCN(CC)CC`: the result was inactive.
In the case of `C=CCOCC(CO)(CO)CO`, the AC50 was 15.1 µM (active).
With `c1cc2cccc3c4cccc5cccc(c(c1)c23)c54`, the molecule was called inactive.
On the same count and under the same terms, the value for `CCCC=O` was “inactive”; that for `NCc1cccc(CN)c1` was “inactive”; that for `FC1(F)C=CC(F)(F)C1(F)F` was “inactive”.
Take `CCc1ccccc1O`: the AC50 was 15.7 µM (active).
On to `CC(=O)CC(C)C`, for which the molecule was called inactive.
`O=C(Nc1ccc(Cl)c(Cl)c1)c1cc(Cl)cc(Cl)c1O`: the concentration at half-maximal activity (AC50) is 2.74 µM (active).

A further assay concerns the target human Retinoic Acid Receptor gamma (RARg), RARG (gene 5916) (UniProt P13631). Description: ATG_RARg_TRANS: Attagene TRANS-FACTORIAL HepG2 Assay for human Retinoic Acid Receptor gamma (RARg) (AID 2283009). The gist of the method:
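Transactivation of exogenous RARg-Gal4 fusion measured as reporter transcript induction after 24 h in transfected HepG2 cells. RNA reverse-transcribed, amplified, fluorescently labeled and resolved by capillary electrophoresis; increase relative to DMSO.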
Turning to `COCC1CCC(CO)CC1` (configuration not stated), the call was inactive.
Regarding `CC(O)COc1ccccc1` (configuration not stated), the molecule was classed as inactive.
Consider `c1cc[nH]c1`, for which the molecule was classed as inactive.
Still for that read-out and setting: the value for `CCN(CCC#N)c1ccccc1` was “inactive”; that for `O=C(C=C(O)C(F)(F)F)C(F)(F)F` was “inactive”; that for `FC(F)(F)C(F)(F)C(F)(F)Br` was “inactive”.
Still for that read-out and setting: the value for `CCCCCCCCCCCCCCCC(=O)OC` was “inactive”; that for `CCN(CC)CC` was “inactive”; that for `C=CCOCC(CO)(CO)CO` was “inactive”.
Same read-out and setting: to `CCCC=O` belongs “inactive”; to `c1ccc2c(c1)CCC2`, “inactive”; to `CCc1ccccc1O`, “inactive”.
`O=C(Nc1ccc(Cl)c(Cl)c1)c1cc(Cl)cc(Cl)c1O`: the molecule was called inactive.

The next assay concerns the target human RAR-related Orphan Receptor beta (RORb), RORB (gene 6096) (UniProt Q92753). In words: ATG_RORb_TRANS: Attagene TRANS-FACTORIAL HepG2 Assay for human RAR-related Orphan Receptor beta (RORb) (AID 2283010). The gist of the method: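 Read-out is reporter mRNA induction, quantified by RT-PCR with fluorescent capillary electrophoresis, 24 h post-dose in transiently transfected HepG2 expressing exogenous NR-Gal4 chimera. Activity fitted upward versus DMSO.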
Turning to `CCOCCOCC`, the call was inactive.
In the case of `CC(O)COc1ccccc1` (configuration not stated), the result was inactive.
As to `c1cc[nH]c1`, the molecule was classed as inactive.
`CCN(CCC#N)c1ccccc1`: the call was inactive.
Consider `Oc1cccc2c(O)cccc12`, for which the molecule was classed as inactive.
On the same count and under the same terms, to `O=C1OC(=O)c2cc(-c3ccc4c(c3)C(=O)OC4=O)ccc21` belongs “inactive”; to `Cc1ccc(S(=O)(=O)O)cc1`, “inactive”; to `c1cc2cccc3c4cccc5cccc(c(c1)c23)c54`, “inactive”.
For the molecule `CCCC=O`, the result was inactive.
On the same count and under the same terms, to `CCOC(OCC)C(=O)c1ccccc1` belongs “inactive”.
For the molecule `O=C(Nc1ccc(Cl)c(Cl)c1)c1cc(Cl)cc(Cl)c1O`, the call was inactive.

The next assay has as its target human RAR-related Orphan Receptor gamma (RORg), RORC (gene 6097) (UniProt P51449). In words: ATG_RORg_TRANS: Attagene TRANS-FACTORIAL HepG2 Assay for human RAR-related Orphan Receptor gamma (RORg) (AID 2283011). A digest of the protocol: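 Reporter transcripts from a transfected RORg-GAL4 chimera in HepG2 cells were quantified 24 h after dosing by RT-PCR, 6-FAM labelling, HpaI digestion and capillary electrophoresis; increases over DMSO baseline were fitted.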
As for `CCOCCOCC`, the molecule was called inactive.
On the same count and under the same terms, the value for `COCC1CCC(CO)CC1` (configuration not stated) was “inactive”.
Regarding `CC(O)COc1ccccc1` (configuration not stated), the call was inactive.
Still for that read-out and setting: the value for `Oc1cccc2c(O)cccc12` was “inactive”.
`CC(C)CCOCCC(C)C`: the molecule was classed as inactive.
Take `CCCCCCCCC(C)=O`: the molecule was classed as inactive.
In the case of `CC(C)(C)c1ccc(CCC=O)cc1`, the call was inactive.
Still for that read-out and setting: the value for `CC=O` was “inactive”.
On the same count and under the same terms, to `CCN(CC)CC` belongs “inactive”; to `c1cc2cccc3c4cccc5cccc(c(c1)c23)c54`, “inactive”; to `CCCC=O`, “inactive”.
Same read-out and setting: to `Nc1ccn([C@@H]2O[C@H](CO)[C@@H](O)C2O)c(=O)n1` (some centres not stated) belongs “inactive”; to `c1ccc2c(c1)CCC2`, “inactive”; to `C/C=C/C(=O)C1=C(C)CCCC1(C)C`, “inactive”.
With `C[C@]12CC[C@@H]3c4ccc(O)cc4CC[C@H]3[C@@H]1CC[C@@H]2OC(=O)CCC1CCCC1`, the result was inactive.
As to `CCCCCCCCCC=CCC1CC(=O)OC1=O` (configuration not stated), the call was inactive.
With `CCCCCCCC(OC)OC`, the molecule was classed as inactive.
Still for that read-out and setting: to `NCc1cccc(CN)c1` belongs “inactive”; to `CC(=O)CC(C)C`, “inactive”.
On to `O=C(Nc1ccc(Cl)c(Cl)c1)c1cc(Cl)cc(Cl)c1O`, for which the result was inactive.

For the next assay, the target named is Retinoic acid receptor RXR-alpha (Homo sapiens) (UniProt P19793). Description: ATG_RXRa_TRANS: Attagene TRANS-FACTORIAL HepG2 Assay for human Retinoid X Receptor alpha (RXRa) (AID 2283012). The gist of the method: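 TRANS format reporting activity of exogenous RXRa-Gal4 chimera in transiently transfected HepG2, 24 h exposure. Reporter transcripts quantified by RT-PCR with capillary electrophoresis, with gain of signal scored relative to DMSO.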
Chain of Retinoic acid receptor RXR-alpha (Homo sapiens) (P19793 whole entry, looked up, the tested form may be a part): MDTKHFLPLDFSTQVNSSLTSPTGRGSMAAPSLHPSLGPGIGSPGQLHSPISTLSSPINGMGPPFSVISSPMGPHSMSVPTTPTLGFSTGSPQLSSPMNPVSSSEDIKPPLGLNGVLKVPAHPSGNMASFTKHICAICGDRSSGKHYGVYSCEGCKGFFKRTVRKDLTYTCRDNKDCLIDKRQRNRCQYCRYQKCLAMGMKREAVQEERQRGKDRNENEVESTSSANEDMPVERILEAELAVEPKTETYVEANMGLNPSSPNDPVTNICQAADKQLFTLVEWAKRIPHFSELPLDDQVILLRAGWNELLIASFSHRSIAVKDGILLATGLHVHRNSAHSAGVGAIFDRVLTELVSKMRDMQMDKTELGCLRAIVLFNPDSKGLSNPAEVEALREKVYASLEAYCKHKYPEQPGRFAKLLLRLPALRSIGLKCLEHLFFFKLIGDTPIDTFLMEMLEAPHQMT
Consider `COc1cc([N+](=O)[O-])ccc1N`, for which the molecule was called inactive.
With `CC(O)COc1ccccc1` (configuration not stated), the result was inactive.
Still for that read-out and setting: the value for `CCN(CCC#N)c1ccccc1` was “inactive”; that for `Oc1cccc2c(O)cccc12` was “inactive”; that for `CC(C)CCOCCC(C)C` was “inactive”.
Still for that read-out and setting: to `CCCCCCCCC(C)=O` belongs “inactive”; to `O=C1Cc2ccccc2N1c1c(Cl)cccc1Cl`, “inactive”.
The same measure, in the same setting: the value for `O=C(C=C(O)C(F)(F)F)C(F)(F)F` was “inactive”; that for `C=CC(F)(F)C(F)(F)C(F)(F)C(F)(F)F` was “inactive”; that for `CCC(=O)C=Cc1ccc(OC)cc1` was “inactive”.
In the case of `CCOC(=O)c1nc(C(Cl)(Cl)Cl)n(-c2ccc(Cl)cc2Cl)n1`, the molecule was called inactive.
On to `CC(C)(C)c1ccc(CCC=O)cc1`, for which the result was inactive.
Regarding `Cc1ccc(S(=O)(=O)O)cc1`, the molecule was called inactive.
On the same count and under the same terms, the value for `CC=O` was “inactive”.
Take `CCN(CC)CC`: the molecule was called inactive.
The same measure, in the same setting: to `C=CCOCC(CO)(CO)CO` belongs “inactive”.
With `CCCC=O`, the call was inactive.
The same measure, in the same setting: the value for `Nc1ccn([C@@H]2O[C@H](CO)[C@@H](O)C2O)c(=O)n1` (some centres not stated) was “inactive”; that for `O=C(O)c1cccc(C(=O)O)n1` was “inactive”.
On to `c1ccc2c(c1)CCC2`, for which the molecule was called inactive.
Still for that read-out and setting: to `C/C=C/C(=O)C1=C(C)CCCC1(C)C` belongs “inactive”.
Same read-out and setting: to `CCOC(OCC)C(=O)c1ccccc1` belongs “inactive”; to `C[C@]12CC[C@@H]3c4ccc(O)cc4CC[C@H]3[C@@H]1CC[C@@H]2OC(=O)CCC1CCCC1`, “inactive”; to `NCc1cccc(CN)c1`, “inactive”.
In the case of `CCc1ccccc1O`, the call was inactive.
With `CC(=O)CC(C)C`, the molecule was called inactive.
Still for that read-out and setting: to `CCCCCCCCCCCC(=O)NCCCN(C)C` belongs “inactive”.
`O=C(Nc1ccc(Cl)c(Cl)c1)c1cc(Cl)cc(Cl)c1O`: the result was inactive.

In a further assay the target is human Retinoid X Receptor beta (RXRb), RXRB (gene 6257) (UniProt P28702). Description: ATG_RXRb_TRANS: Attagene TRANS-FACTORIAL HepG2 Assay for human Retinoid X Receptor beta (RXRb) (AID 2283013). The gist of the method:
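Readout is reporter transcript induction after 24 h dosing. It is measured by RT-PCR of total RNA followed by fluorescent capillary electrophoresis. HepG2 liver cells carry transfected multiple reporter units driven by an exogenous RXRb-Gal4 fusion; activity is relative to DMSO.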
With `COc1cc([N+](=O)[O-])ccc1N`, the molecule was classed as inactive.
With `c1cc[nH]c1`, the molecule was called inactive.
Consider `CCN(CCC#N)c1ccccc1`, for which the molecule was called inactive.
The same measure, in the same setting: the value for `Oc1cccc2c(O)cccc12` was “inactive”; that for `FC(F)(F)C(F)(F)C(F)(F)Br` was “inactive”.
On to `CC(C)(C)c1ccc(CCC=O)cc1`, for which the AC50 was 41.2 µM (active).
In the case of `Cc1ccc(S(=O)(=O)O)cc1`, the molecule was classed as inactive.
`c1cc2cccc3c4cccc5cccc(c(c1)c23)c54`: the result was inactive.
For the molecule `Nc1ccn([C@@H]2O[C@H](CO)[C@@H](O)C2O)c(=O)n1` (some centres not stated), the call was inactive.
In the case of `O=C(O)c1cccc(C(=O)O)n1`, the molecule was called inactive.
On the same count and under the same terms, the value for `C/C=C/C(=O)C1=C(C)CCCC1(C)C` was “inactive”.
Consider `C[C@]12CC[C@@H]3c4ccc(O)cc4CC[C@H]3[C@@H]1CC[C@@H]2OC(=O)CCC1CCCC1`, for which the AC50 is 169 µM (active).
For `CCCCCCCCCC=CCC1CC(=O)OC1=O` (configuration not stated), the molecule was called inactive.
Regarding `CC(=O)CC(C)C`, the molecule was called inactive.
